Reference: PubChem BioAssay AID1159580 (chemical genetic matrix, 2015)
Where “and” joins values, the source holds several entries; their conditions need not be identical. Equal entries are not always repeated. Out of some 5,500 compounds screened, about 2,000 (36%) were called active. Inconclusive results (about 18%) are left out. Rule as the data show it: active = normalized growth mostly below about 0.91 (no sharp cut-off); inconclusive = no clear call, values can overlap the other calls; inactive = mostly above about 0.92. The list shows a part of the results.

Experiment: chemical genetic growth profiling, strain panel (AID 1159580);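 also: tested at 20 µM; growth read once vehicle control cultures reached saturation at 30 °C; 1 = growth at the plate median or of vehicle wells; lower values mean less growth of the strain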
Conditions: S. cerevisiae deletion strains, growth OD

Measured: normalized growth

C=C(CC)C(=O)c1ccc(OCC(=O)O)c(Cl)c1Cl
1 (inactive) and 0.835 (active): locus YJL095W, strain BCK1, stronger effect = lower value
active: locus YDL185W, strain tfp1, stronger effect = lower value 0.882 | locus YIL125W, strain kgd1, stronger effect = lower value 0.927 | locus YJR066W, strain TOR1, stronger effect = lower value 0.708 | locus YKL068W, stronger effect = lower value 0.91 | locus YLR113W, strain HOG1, stronger effect = lower value 0.551 | locus YNL183C, strain NPR1, stronger effect = lower value 0.828 | locus YNL271C, strain bni1, stronger effect = lower value 0.917 | locus YPR141C, strain kar3, stronger effect = lower value 0.902
inactive: locus YAL013W, strain DEP1, stronger effect = lower value 0.984 | locus YAL021C, strain ccr4, stronger effect = lower value 1 | locus YAL026C, strain drs2, stronger effect = lower value 0.98 | locus YAL030W, strain snc1, stronger effect = lower value 1.01 | locus YBL061C, strain skt5, stronger effect = lower value 1 | locus YBR009C, strain hhf1, stronger effect = lower value 1.01 | locus YBR021W, strain FUR4, stronger effect = lower value 1.02 | locus YBR023C, strain chs3, stronger effect = lower value 1.03 | locus YBR171W, strain sec66, stronger effect = lower value 1.01 | locus YBR229C, strain ROT2, stronger effect = lower value 0.951 | locus YBR231C, strain swc5, stronger effect = lower value 0.972 | locus YBR279W, strain paf1, stronger effect = lower value 1.01 | locus YCL011C, strain gbp2, stronger effect = lower value 1.03 | locus YCL016C, strain dcc1, stronger effect = lower value 1.04 | locus YCL029C, strain bik1, stronger effect = lower value 0.973 | locus YCL061C, strain MRC1, stronger effect = lower value 1.03 | locus YCL069W, strain vba3, stronger effect = lower value 1 | locus YCR088W, strain abp1, stronger effect = lower value 1.01 | locus YDL005C, strain med2, stronger effect = lower value 0.999 | locus YDL035C, strain GPR1, stronger effect = lower value 0.988 | locus YDL040C, strain nat1, stronger effect = lower value 0.994 | locus YDL074C, strain BRE1, stronger effect = lower value 0.986 | locus YDL101C, strain DUN1, stronger effect = lower value 0.983 | locus YDL134C, strain PPH21, stronger effect = lower value 0.972 | locus YDL192W, strain arf1, stronger effect = lower value 0.972 | locus YDR001C, strain nth1, stronger effect = lower value 1 | locus YDR069C, strain doa4, stronger effect = lower value 0.99 | locus YDR101C, strain arx1, stronger effect = lower value 0.92 | locus YDR137W, strain rgp1, stronger effect = lower value 1.01 | locus YDR150W, strain NUM1, stronger effect = lower value 0.976 | locus YDR159W, strain sac3, stronger effect = lower value 0.955 | locus YDR162C, strain NBP2, stronger effect = lower value 0.966 | locus YDR195W, strain ref2 0.974 | locus YDR297W, strain sur2, stronger effect = lower value 1.02 | locus YDR318W, strain mcm21, stronger effect = lower value 0.992 | locus YDR334W, strain swr1, stronger effect = lower value 1 | locus YDR335W, strain msn5, stronger effect = lower value 1.01 | locus YDR388W, stronger effect = lower value 0.972 | locus YDR392W, strain spt3, stronger effect = lower value 0.948 | locus YDR502C, strain sam2, stronger effect = lower value 0.984 | locus YEL003W, strain gim4, stronger effect = lower value 0.985 | locus YEL037C, strain rad23, stronger effect = lower value 1 | locus YEL061C, strain CIN8 (second series), stronger effect = lower value 1 | locus YEL061C, strain CIN8, stronger effect = lower value 0.996 | locus YER015W, strain faa2, stronger effect = lower value 0.993 | locus YER016W, strain bim1, stronger effect = lower value 0.993 | locus YER110C, stronger effect = lower value 0.963 | locus YER111C, strain swi4, stronger effect = lower value 1 | locus YER155C, strain BEM2 (second series), stronger effect = lower value 0.997 | locus YER155C, strain BEM2, stronger effect = lower value 0.998 | locus YER167W, strain BCK2, stronger effect = lower value 1 | locus YFR010W, strain ubp6, stronger effect = lower value 1.01 | locus YGL078C, strain dbp3, stronger effect = lower value 0.954 | locus YGL086W, strain mad1, stronger effect = lower value 0.977 | locus YGL167C, strain pmr1, stronger effect = lower value 1.01 | locus YGL173C, strain kem1, stronger effect = lower value 1 | locus YGL227W, strain vid30, stronger effect = lower value 1.01 | locus YGL240W, strain doc1, stronger effect = lower value 1.02 | locus YGL248W, strain PDE1, stronger effect = lower value 0.985 | locus YGL253W, strain hxk2, stronger effect = lower value 0.988 | locus YGR078C, strain PAC10, stronger effect = lower value 0.964 | locus YGR135W, strain pre9, stronger effect = lower value 1.05 | locus YGR229C, strain SMI1, stronger effect = lower value 1 | locus YGR252W, strain gcn5, stronger effect = lower value 1.2 | locus YHR013C, strain ard1, stronger effect = lower value 1.04 | locus YHR027C, strain rpn1, stronger effect = lower value 1.02 | locus YHR030C, strain SLT2, stronger effect = lower value 0.985 and 0.868 | locus YHR079C, strain IRE1 (second series), stronger effect = lower value 0.982 | locus YHR079C, strain IRE1, stronger effect = lower value 0.869 | locus YHR094C, strain hxt1, stronger effect = lower value 0.955 | locus YHR129C, strain ARP1, stronger effect = lower value 0.977 | locus YHR142W, strain chs7, stronger effect = lower value 1.04 | locus YHR200W, strain rpn10, stronger effect = lower value 0.984 | locus YIL066C, strain RNR3, stronger effect = lower value 0.968 | locus YIL073C, strain SPO22, stronger effect = lower value 0.995 | locus YIR030C, strain dcg1, stronger effect = lower value 0.993 | locus YJL092W, strain hpr5, stronger effect = lower value 1.01 | locus YJL095W, strain BCK1 (second series), stronger effect = lower value 1.03 | locus YJL115W, strain asf1, stronger effect = lower value 1 | locus YJL129C, strain trk1, stronger effect = lower value 1.02 | locus YJL134W, strain LCB3, stronger effect = lower value 0.983 | locus YJL154C, strain vps35, stronger effect = lower value 0.997 | locus YJL164C, strain tpk1, stronger effect = lower value 1.03 | locus YJL166W, strain qcr8, stronger effect = lower value 1.05 | locus YJL168C, strain set2, stronger effect = lower value 0.971 | locus YJL187C, strain SWE1 (second series), stronger effect = lower value 0.968 | locus YJL187C, strain SWE1, stronger effect = lower value 1 | locus YJR043C, strain POL32, stronger effect = lower value 0.981 | locus YJR075W, strain HOC1, stronger effect = lower value 0.982 | locus YKL009W, strain mrt4, stronger effect = lower value 0.923 | locus YKL085W, strain MDH1 (second series), stronger effect = lower value 0.938 | locus YKL085W, strain MDH1, stronger effect = lower value 0.938 | locus YKL160W, strain elf1, stronger effect = lower value 1.06 | locus YKR001C, strain vps1, stronger effect = lower value 0.906 | locus YKR026C, strain gcn3, stronger effect = lower value 1 | locus YKR091W, strain srl3, stronger effect = lower value 1.01 | locus YLL001W, strain dnm1, stronger effect = lower value 1.05 | locus YLL026W, stronger effect = lower value 1.01 | locus YLL041C, strain sdh2, stronger effect = lower value 1 | locus YLR027C, strain aat2, stronger effect = lower value 0.995 | locus YLR039C, strain RIC1, stronger effect = lower value 0.91 | locus YLR058C, strain SHM2, stronger effect = lower value 0.972 | locus YLR102C, strain apc9, stronger effect = lower value 0.972 | locus YLR221C, strain rsa3, stronger effect = lower value 1.04 | locus YLR258W, strain gsy2, stronger effect = lower value 1.02 | locus YLR262C, strain YPT6 (second series), stronger effect = lower value 1.01 | locus YLR262C, strain YPT6, stronger effect = lower value 0.873 | locus YLR268W, strain sec22, stronger effect = lower value 0.99 | locus YLR320W, strain mms22, stronger effect = lower value 1.08 | locus YLR330W, strain CHS5, stronger effect = lower value 0.978 | locus YLR342W, strain FKS1 (second series), stronger effect = lower value 0.983 | locus YLR342W, strain FKS1, stronger effect = lower value 1.01 | locus YLR357W, strain rsc2, stronger effect = lower value 0.995 | locus YLR370C, strain arc18, stronger effect = lower value 1.02 | locus YLR371W, strain rom2, stronger effect = lower value 0.953 | locus YLR384C, strain iki3, stronger effect = lower value 1.01 | locus YLR418C, strain cdc73, stronger effect = lower value 1 | locus YML016C, strain PPZ1, stronger effect = lower value 0.982 | locus YML032C, strain rad52, stronger effect = lower value 0.962 | locus YML120C, strain ndi1, stronger effect = lower value 1.05 | locus YML124C, strain tub3, stronger effect = lower value 0.98 | locus YMR058W, strain fet3, stronger effect = lower value 1 | locus YMR078C, strain ctf18, stronger effect = lower value 0.962 | locus YMR125W, strain sto1, stronger effect = lower value 1.02 | locus YMR129W, stronger effect = lower value 1.01 | locus YMR205C, strain PFK2, stronger effect = lower value 1.06 | locus YMR223W, strain ubp8, stronger effect = lower value 1.02 | locus YMR231W, strain pep5, stronger effect = lower value 0.978 | locus YMR307W, strain GAS1, stronger effect = lower value 1 | locus YNL067W, strain RPL9B, stronger effect = lower value 0.986 | locus YNL071W, strain lat1, stronger effect = lower value 1.01 | locus YNL209W, strain ssb2, stronger effect = lower value 1.02 | locus YNL233W, strain BNI4, stronger effect = lower value 0.988 | locus YNL248C, strain rpa49, stronger effect = lower value 1.01 | locus YNL250W, strain rad50, stronger effect = lower value 0.913 | locus YNL298W, strain CLA4, stronger effect = lower value 0.912 | locus YNL307C, strain MCK1, stronger effect = lower value 0.98 | locus YNL322C, strain KRE1 (second series), stronger effect = lower value 1.02 | locus YNR049C, strain mso1, stronger effect = lower value 1.01 | locus YNR052C, strain pop2, stronger effect = lower value 0.981 | locus YOL006C, strain TOP1, stronger effect = lower value 1 | locus YOL012C, strain htz1 1.29 | locus YOL147C, strain pex11, stronger effect = lower value 0.99 | locus YOR001W, strain rrp6, stronger effect = lower value 0.948 | locus YOR061W, strain CKA2, stronger effect = lower value 0.964 | locus YOR069W, strain VPS5, stronger effect = lower value 0.988 | locus YOR070C, strain gyp1, stronger effect = lower value 1.04 | locus YOR080W, strain dia2, stronger effect = lower value 1.01 | locus YOR083W, strain WHI5, stronger effect = lower value 1.05 | locus YOR106W, strain vam3, stronger effect = lower value 1.04 | locus YOR136W, strain idh2, stronger effect = lower value 0.979 | locus YOR144C, strain elg1, stronger effect = lower value 0.989 | locus YOR184W, strain ser1, stronger effect = lower value 0.991 | locus YOR231W, strain MKK1, stronger effect = lower value 0.909 | locus YOR265W, strain rbl2, stronger effect = lower value 1.01 | locus YOR270C, strain vph1, stronger effect = lower value 1.08 | locus YOR290C, strain snf2, stronger effect = lower value 1.01 | locus YOR316C, strain cot1, stronger effect = lower value 0.96 | locus YPL051W, strain arl3, stronger effect = lower value 0.992 | locus YPL078C, strain atp4, stronger effect = lower value 1.04 | locus YPL106C, strain sse1, stronger effect = lower value 1.01 | locus YPL240C, strain hsp82, stronger effect = lower value 1.02 | locus YPL241C, strain CIN2, stronger effect = lower value 0.983 | locus YPL256C, strain CLN2, stronger effect = lower value 0.899 | locus YPR119W, strain clb2, stronger effect = lower value 0.973 | locus YPR163C, strain tif3, stronger effect = lower value 0.981 | locus YPR167C, strain met16, stronger effect = lower value 0.989 | strain wtn01, stronger effect = lower value 0.997
